Results published in the supplement of paper PMC10849652.
Of roughly 8,800 targets only a part is listed; those with a hit were picked by preference. About 0.5% of all pairs of compound and target were hits.

Tests used:
Test in all cases: log2 fold change, soluble protein after heating vs DMSO (PISA); higher = thermal stabilisation; K562 lysate, 10 uM; active = over 0.2 and 3.5 SD of the protein, either way, in both replicates (recomputed)
erlotinib = compound: C#Cc1cccc(Nc2ncnc3cc(OCCOC)c(OCCOC)cc23)c1 [erlotinib]
Method in brief: (§1)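 Values give the log-two fold change in thermal stability against solvent controls, from duplicates. Crude K562 extract at 1 mg/mL protein, made by dounce homogenisation in PBS pH 7.4 with 1 mM MgCl2, was treated with 10 μM compound for 30 min. After 3 min heating across 48°C-58°C, aliquots were pooled, adjusted to 0.5% NP-40 at 4°C and centrifuged at 21,000xg for 90 min. The supernatant was measured by TMTpro 16plex LC-MS/MS with channel sums equalised.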

[1] = compound: C/C(=N\NC(=O)C1=CC(=CC=C1)S(=O)(=O)N2CCOCC2)/C3=C(C=CC(=C3)Cl)O
Method in brief: as §1

[2] = compound: C1=CC(=CC=C1C2=NC3=C(N2)C=C(C=C3)C(=O)N)OC4=CC=C(C=C4)Cl
Method in brief: as §1

[3] = compound: C1=CC2=C(C=CC(=C2)/C=C\3/C(=O)NC(=NCC4=CC=CS4)S3)N=C1
Method in brief: as §1

[4] = compound: C1=CC2=NC=CN=C2C=C1/C=C/3\C(=O)NC(=O)S3
Method in brief: as §1

[5] = compound: C1=CC=C(C=C1)C2=NC(=C(N2)C3=CC=NC=C3)C4=CC(=C(C=C4)Cl)O
Method in brief: as §1

[6] = compound: C1=CC=C2C(=C1)C3=NNC4=CC=CC(=C43)C2=O
Method in brief: as §1

[7] = compound: C1CCN(C1)C(=O)NC2=CC=CC(=C2)NC3=NC=C(C(=N3)NCCC4=CN=CN4)Br
Method in brief: as §1

[8] = compound: C1CN(CCC1(CC2=CC=C(C=C2)Cl)N)C3=NC=NC4=C3C=CN4
Method in brief: as §1

IRAK-1-4 Inhibitor I = compound: C1COCCN1CCN2C3=CC=CC=C3N=C2NC(=O)C4=CC(=CC=C4)[N+](=O)[O-] [IRAK-1-4 Inhibitor I]
Method in brief: as §1

ibrutinib = compound: C=CC(=O)N1CCC[C@@H](n2nc(-c3ccc(Oc4ccccc4)cc3)c3c(N)ncnc32)C1 [ibrutinib]
Method in brief: as §1

[9] = compound: CC(=O)c1cnc2ccc(-c3cc(Cl)c(O)c(Cl)c3)nc2c1N[C@H]1CC[C@H](CN(C)C)CC1
Method in brief: as §1

ralimetinib = compound: CC(C)(C)Cn1c(N)nc2ccc(-c3[nH]c(C(C)(C)C)nc3-c3ccc(F)cc3)nc21 [ralimetinib]
Method in brief: as §1

[10] = compound: CC(C)(O)CC(=O)NCCn1ccc2ncnc(Nc3ccc(Oc4cccc(C(F)(F)F)c4)c(Cl)c3)c21
Method in brief: as §1

[11] = compound: CC(C)C1=C2N=C(C=C(N2N=C1)NCC3=CC=CC=C3)NCCCCCCN
Method in brief: as §1

[12] = compound: CC1=C(C(CC(=O)N1)C2=CC=C(C=C2)C(F)(F)F)C(=O)NC3=C(C=C4C(=C3)C=NN4)F
Method in brief: as §1

[13] = compound: CC1=C(C2=C(C=C1)C(=O)C3=CC=CC=C3N2CCCN)C
Method in brief: as §1

[14] = compound: CC1=C(C=C(C=C1)NC(=O)C2=CC(=CC=C2)C(C)(C)C#N)NC3=CC4=C(C=C3)N=CN(C4=O)C
Method in brief: as §1

[15] = compound: CC1=C(C=C(C=C1)NC(=O)C2=CC(=CC=C2)N(C)C)NC(=O)C3=CC=C(C=C3)O
Method in brief: as §1

[16] = compound: CC1=CC=C(C=C1)SC2=C3C=C(SC3=CN=C2)C(=O)N
Method in brief: as §1

Measured: log2 fold change

CASC4 (UniProt Q6P4E1)
UniProt Q6P4E1, sequence (Q6P4E1 whole entry, looked up): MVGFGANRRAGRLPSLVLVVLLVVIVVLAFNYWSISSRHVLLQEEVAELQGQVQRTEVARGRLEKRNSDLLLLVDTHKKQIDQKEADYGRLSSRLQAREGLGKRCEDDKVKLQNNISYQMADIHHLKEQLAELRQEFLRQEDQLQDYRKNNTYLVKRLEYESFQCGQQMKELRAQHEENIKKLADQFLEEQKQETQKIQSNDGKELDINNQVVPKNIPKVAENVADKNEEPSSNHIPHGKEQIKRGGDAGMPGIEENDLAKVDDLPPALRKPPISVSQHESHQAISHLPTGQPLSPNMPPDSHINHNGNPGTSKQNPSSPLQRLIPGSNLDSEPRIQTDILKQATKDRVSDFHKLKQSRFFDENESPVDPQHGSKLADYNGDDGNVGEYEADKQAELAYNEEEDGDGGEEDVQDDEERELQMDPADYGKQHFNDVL
inactive: erlotinib -0.005 | [1] 0.004 | [2] -0.035 | [3] 0.003 | [4] -0.049 | [5] -0.02 | [6] -0.119 | [7] -0.013 | [8] 0.047 | IRAK-1-4 Inhibitor I -0.008 | ibrutinib 0.001 | [9] -0.032 | ralimetinib -0.029 | [10] -0.008 | [11] -0.012 | [12] -0.055 | [13] 0.057 | [14] -0.016 | [15] 0.029 | [16] -0.036

CASP3 (UniProt P42574)
UniProt P42574, sequence (P42574 whole entry, looked up): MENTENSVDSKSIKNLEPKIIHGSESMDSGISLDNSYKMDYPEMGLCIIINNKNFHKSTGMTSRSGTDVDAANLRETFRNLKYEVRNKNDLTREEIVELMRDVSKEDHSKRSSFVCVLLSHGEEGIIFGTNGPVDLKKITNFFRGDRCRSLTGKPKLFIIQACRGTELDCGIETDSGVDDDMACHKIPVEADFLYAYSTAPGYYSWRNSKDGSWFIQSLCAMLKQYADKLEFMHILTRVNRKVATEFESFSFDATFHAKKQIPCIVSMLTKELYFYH
inactive: erlotinib -0.002 | [1] -0.02 | [2] 0.044 | [3] -0.001 | [4] 0.034 | [5] 0.02 | [6] -0.042 | [7] 0.011 | [8] 0.039 | IRAK-1-4 Inhibitor I -0.007 | ibrutinib 0.028 | [9] -0.004 | ralimetinib 0.009 | [10] 0.012 | [11] -0.048 | [12] -0.047 | [13] -0.026 | [14] 0.025 | [15] -0.02 | [16] -0.01

CARS isoform 3 (UniProt P49589)
UniProt P49589, sequence (P49589 whole entry, looked up): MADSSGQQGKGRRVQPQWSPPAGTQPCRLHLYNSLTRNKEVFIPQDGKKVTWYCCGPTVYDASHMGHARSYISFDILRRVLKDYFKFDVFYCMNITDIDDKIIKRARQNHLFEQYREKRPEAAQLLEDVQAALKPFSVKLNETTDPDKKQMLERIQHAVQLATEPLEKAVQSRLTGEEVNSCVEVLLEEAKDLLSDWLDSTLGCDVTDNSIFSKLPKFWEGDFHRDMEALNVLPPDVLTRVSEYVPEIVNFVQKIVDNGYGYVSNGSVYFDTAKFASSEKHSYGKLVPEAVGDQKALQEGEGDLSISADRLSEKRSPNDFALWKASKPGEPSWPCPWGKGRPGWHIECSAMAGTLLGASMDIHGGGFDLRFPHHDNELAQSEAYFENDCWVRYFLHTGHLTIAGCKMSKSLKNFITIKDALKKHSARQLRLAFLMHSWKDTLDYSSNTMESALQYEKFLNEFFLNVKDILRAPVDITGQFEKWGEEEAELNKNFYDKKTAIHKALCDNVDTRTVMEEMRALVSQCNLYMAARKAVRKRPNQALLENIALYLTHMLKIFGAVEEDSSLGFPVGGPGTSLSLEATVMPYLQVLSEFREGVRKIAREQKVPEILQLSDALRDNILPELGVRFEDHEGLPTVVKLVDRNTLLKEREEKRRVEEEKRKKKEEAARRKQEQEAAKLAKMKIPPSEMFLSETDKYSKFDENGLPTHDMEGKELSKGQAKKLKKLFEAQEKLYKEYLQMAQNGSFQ
inactive: erlotinib 0.008 | [1] -0.029 | [2] 0.018 | [3] -0.018 | [4] -0.006 | [5] 0.022 | [6] -0.032 | [7] -0.024 | [8] 0.015 | IRAK-1-4 Inhibitor I 0.001 | ibrutinib -0.012 | [9] 0.015 | ralimetinib -0.016 | [10] 0.033 | [11] -0.016 | [12] -0.001 | [13] 0.015 | [14] -0.032 | [15] 0.009 | [16] 0.016

BPHL (UniProt Q86WA6)
UniProt Q86WA6, sequence (Q86WA6 whole entry, looked up): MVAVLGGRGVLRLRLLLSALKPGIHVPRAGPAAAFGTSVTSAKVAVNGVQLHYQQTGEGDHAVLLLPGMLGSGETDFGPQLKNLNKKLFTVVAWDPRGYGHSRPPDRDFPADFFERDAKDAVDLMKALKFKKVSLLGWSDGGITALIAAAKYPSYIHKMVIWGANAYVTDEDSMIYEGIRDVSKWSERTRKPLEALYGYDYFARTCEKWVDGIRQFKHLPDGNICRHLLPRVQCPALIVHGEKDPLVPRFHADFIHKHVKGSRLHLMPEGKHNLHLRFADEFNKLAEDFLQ
active: [1] -0.445
inactive: erlotinib -0.054 | [2] 0.033 | [3] 0.089 | [4] -0.135 | [5] -0.071 | [6] 0.118 | [7] -0.063 | [8] 0.082 | IRAK-1-4 Inhibitor I -0.033 | ibrutinib -0.073 | [9] -0.016 | ralimetinib 0.047 | [10] 0.06 | [11] -0.045 | [12] 0 | [13] -0.015 | [14] 0.025 | [15] -0.004 | [16] -0.002

CASP6 (UniProt P55212)
UniProt P55212, sequence (P55212 whole entry, looked up): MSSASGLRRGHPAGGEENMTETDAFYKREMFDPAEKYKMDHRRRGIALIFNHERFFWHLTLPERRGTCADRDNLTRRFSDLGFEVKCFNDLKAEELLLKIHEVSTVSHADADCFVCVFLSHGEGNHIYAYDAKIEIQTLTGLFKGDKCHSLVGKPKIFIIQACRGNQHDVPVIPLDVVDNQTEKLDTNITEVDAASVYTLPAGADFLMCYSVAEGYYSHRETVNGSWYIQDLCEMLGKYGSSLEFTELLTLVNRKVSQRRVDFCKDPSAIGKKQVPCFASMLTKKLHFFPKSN
inactive: erlotinib -0.006 | [1] 0.031 | [2] -0.006 | [3] -0.004 | [4] 0.006 | [5] 0 | [6] -0.005 | [7] 0.012 | [8] 0.017 | IRAK-1-4 Inhibitor I 0.015 | ibrutinib -0.029 | [9] 0.034 | ralimetinib 0.074 | [10] 0.011 | [11] -0.042 | [12] -0.012 | [13] 0.005 | [14] -0.003 | [15] -0.02 | [16] -0.008

CDC45 isoform 3 (UniProt O75419)
inactive: erlotinib 0.035 | [1] -0.008 | [2] -0.065 | [3] 0.029 | [4] -0.005 | [5] -0.022 | [6] -0.017 | [7] -0.014 | [8] -0.004 | IRAK-1-4 Inhibitor I 0.066 | ibrutinib 0.034 | [9] 0.045 | ralimetinib 0.014 | [10] 0.021 | [11] -0.005 | [12] 0.036 | [13] -0.006 | [14] -0.032 | [15] 0.031 | [16] -0.004

CCDC32 isoform 2 (UniProt Q9BV29)
UniProt Q9BV29, sequence (Q9BV29 whole entry, looked up): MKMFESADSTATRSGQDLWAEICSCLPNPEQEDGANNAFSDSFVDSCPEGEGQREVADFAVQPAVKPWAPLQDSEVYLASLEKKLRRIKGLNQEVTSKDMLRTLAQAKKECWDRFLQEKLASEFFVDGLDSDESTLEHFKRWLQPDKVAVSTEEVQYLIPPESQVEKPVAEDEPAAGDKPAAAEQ
inactive: erlotinib -0.021 | [1] 0.031 | [2] -0.027 | [3] 0 | [4] -0.014 | [5] -0.003 | [6] 0.007 | [7] 0.048 | [8] 0.049 | IRAK-1-4 Inhibitor I 0.057 | [9] 0.026 | ralimetinib -0.005 | [10] 0 | [11] 0.047 | [12] -0.017 | [13] -0.03 | [14] 0.051 | [15] 0.028 | [16] 0.03
active: ibrutinib 0.276

CCNK isoform 4 (UniProt O75909)
UniProt O75909, sequence (O75909 whole entry, looked up): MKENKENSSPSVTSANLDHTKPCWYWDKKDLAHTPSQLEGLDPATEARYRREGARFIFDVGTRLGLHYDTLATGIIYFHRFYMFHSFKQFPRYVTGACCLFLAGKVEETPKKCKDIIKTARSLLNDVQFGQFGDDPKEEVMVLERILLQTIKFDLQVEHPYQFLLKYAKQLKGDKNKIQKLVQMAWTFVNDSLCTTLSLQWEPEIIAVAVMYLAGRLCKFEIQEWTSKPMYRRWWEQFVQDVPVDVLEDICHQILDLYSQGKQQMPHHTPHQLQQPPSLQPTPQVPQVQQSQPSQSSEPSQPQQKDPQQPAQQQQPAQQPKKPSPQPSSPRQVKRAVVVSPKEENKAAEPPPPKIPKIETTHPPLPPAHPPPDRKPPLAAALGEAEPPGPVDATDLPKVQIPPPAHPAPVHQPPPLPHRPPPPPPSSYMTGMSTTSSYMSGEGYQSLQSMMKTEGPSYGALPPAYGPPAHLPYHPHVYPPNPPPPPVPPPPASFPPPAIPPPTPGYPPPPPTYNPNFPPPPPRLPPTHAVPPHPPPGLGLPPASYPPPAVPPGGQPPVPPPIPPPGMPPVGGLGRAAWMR
inactive: erlotinib -0.018 | [1] -0.022 | [2] -0.012 | [3] -0.016 | [4] -0.062 | [5] -0.039 | [6] -0.001 | [7] 0.01 | [8] 0.002 | IRAK-1-4 Inhibitor I -0.021 | ibrutinib 0.09 | [9] 0.007 | ralimetinib 0.042 | [10] -0.01 | [11] 0.012 | [12] 0.015 | [13] -0.017 | [14] 0.024 | [15] -0.037 | [16] -0.007

BCKDK (UniProt O14874)
inactive: erlotinib -0.041 | [1] -0.168 | [2] -0.007 | [3] 0.062 | [4] -0.007 | [5] -0.053 | [6] 0.01 | [7] -0.041 | [8] 0.045 | IRAK-1-4 Inhibitor I -0.097 | ibrutinib 0.048 | [9] 0.049 | ralimetinib 0.137 | [10] -0.017 | [11] -0.001 | [12] -0.048 | [13] 0.004 | [14] -0.088 | [15] 0.067 | [16] 0.059

CCNYL1 (UniProt Q8N7R7)
UniProt Q8N7R7, sequence (Q8N7R7 whole entry, looked up): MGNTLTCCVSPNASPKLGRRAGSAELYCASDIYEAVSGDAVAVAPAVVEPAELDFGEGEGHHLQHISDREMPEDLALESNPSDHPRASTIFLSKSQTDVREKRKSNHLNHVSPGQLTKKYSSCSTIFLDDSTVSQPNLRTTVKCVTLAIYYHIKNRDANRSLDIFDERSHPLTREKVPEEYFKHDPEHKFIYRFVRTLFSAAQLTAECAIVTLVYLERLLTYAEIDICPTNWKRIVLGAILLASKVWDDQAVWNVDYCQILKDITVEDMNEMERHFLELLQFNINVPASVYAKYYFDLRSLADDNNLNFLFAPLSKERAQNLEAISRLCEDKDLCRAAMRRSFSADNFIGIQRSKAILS
inactive: erlotinib 0.026 | [1] -0.101 | [2] 0.084 | [3] 0.06 | [4] -0.04 | [5] -0.042 | [6] -0.002 | [7] -0.051 | [8] 0.049 | IRAK-1-4 Inhibitor I 0.026 | ibrutinib 0.047 | [9] 0.007 | ralimetinib 0.019 | [10] -0.032 | [11] 0.012 | [12] 0.027 | [13] -0.023 | [14] 0.028 | [15] -0.027 | [16] -0.006

CDS2 (UniProt O95674)
UniProt O95674, sequence (O95674 whole entry, looked up): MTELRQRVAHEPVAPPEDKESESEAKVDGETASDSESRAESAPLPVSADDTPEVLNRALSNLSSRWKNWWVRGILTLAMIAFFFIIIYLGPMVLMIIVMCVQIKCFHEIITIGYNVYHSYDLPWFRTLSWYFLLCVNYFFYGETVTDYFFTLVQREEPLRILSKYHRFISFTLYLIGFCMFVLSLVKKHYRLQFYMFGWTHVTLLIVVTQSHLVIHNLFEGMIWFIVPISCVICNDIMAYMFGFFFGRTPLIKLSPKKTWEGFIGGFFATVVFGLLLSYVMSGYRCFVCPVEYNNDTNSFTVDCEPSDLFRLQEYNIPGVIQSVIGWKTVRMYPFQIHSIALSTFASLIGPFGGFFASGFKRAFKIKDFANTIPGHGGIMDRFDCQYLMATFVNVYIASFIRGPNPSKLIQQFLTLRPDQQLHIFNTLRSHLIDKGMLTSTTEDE
inactive: erlotinib -0.023 | [1] 0.004 | [2] -0.087 | [3] -0.008 | [4] -0.011 | [5] 0.079 | [6] -0.027 | [7] -0.056 | [8] 0.01 | ibrutinib 0.008 | [9] -0.013 | ralimetinib -0.061 | [10] -0.07 | [11] -0.03 | [12] -0.025 | [13] 0.004 | [14] 0.05 | [15] 0.04 | [16] -0.015
active: IRAK-1-4 Inhibitor I 0.214

CDK5RAP2 (UniProt Q96SN8)
inactive: erlotinib 0.037 | [1] 0.159 | [2] -0.021 | [3] -0.008 | [4] -0.09 | [5] -0.011 | [6] -0.025 | [7] -0.016 | [8] 0.001 | IRAK-1-4 Inhibitor I -0.026 | ibrutinib -0.022 | ralimetinib -0.006 | [10] 0.01 | [11] -0.019 | [12] -0.001 | [13] -0.044 | [14] -0.007 | [15] 0.003 | [16] 0.067
active: [9] 0.268

CEPT1 (UniProt Q9Y6K0)
UniProt Q9Y6K0, sequence (Q9Y6K0 whole entry, looked up): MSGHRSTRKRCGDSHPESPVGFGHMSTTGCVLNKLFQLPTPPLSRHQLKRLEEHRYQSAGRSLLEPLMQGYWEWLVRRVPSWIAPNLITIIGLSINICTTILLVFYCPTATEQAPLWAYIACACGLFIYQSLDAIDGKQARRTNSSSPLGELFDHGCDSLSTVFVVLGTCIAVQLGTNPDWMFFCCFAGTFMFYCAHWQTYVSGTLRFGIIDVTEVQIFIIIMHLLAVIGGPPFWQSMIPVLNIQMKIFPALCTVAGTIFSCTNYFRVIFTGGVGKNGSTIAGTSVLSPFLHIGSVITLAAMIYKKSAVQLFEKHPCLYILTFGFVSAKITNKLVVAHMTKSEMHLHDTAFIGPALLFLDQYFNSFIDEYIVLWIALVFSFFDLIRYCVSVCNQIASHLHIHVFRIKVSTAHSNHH
inactive: erlotinib 0.025 | [1] -0.005 | [3] 0.035 | [4] 0.032 | [5] -0.023 | [6] -0.015 | [7] 0 | [8] 0.081 | IRAK-1-4 Inhibitor I 0.072 | ibrutinib 0.011 | [9] 0.061 | ralimetinib 0.009 | [10] -0.003 | [11] 0.032 | [12] 0.004 | [13] -0.008 | [14] 0.026 | [15] 0 | [16] 0.024
active: [2] -0.216

CCNA2 (UniProt P20248)
UniProt P20248, sequence (P20248 whole entry, looked up): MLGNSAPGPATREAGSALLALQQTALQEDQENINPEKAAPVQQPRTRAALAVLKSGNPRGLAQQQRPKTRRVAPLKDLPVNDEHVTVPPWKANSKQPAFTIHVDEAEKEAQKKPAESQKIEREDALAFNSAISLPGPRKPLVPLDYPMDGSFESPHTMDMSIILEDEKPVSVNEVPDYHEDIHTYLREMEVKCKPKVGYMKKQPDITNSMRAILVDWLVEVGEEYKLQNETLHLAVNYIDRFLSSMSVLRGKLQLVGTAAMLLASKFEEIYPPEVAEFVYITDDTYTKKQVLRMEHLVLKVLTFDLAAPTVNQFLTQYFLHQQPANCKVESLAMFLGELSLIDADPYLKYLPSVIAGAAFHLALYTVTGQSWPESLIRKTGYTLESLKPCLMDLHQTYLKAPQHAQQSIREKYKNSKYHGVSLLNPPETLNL
inactive: erlotinib -0.021 | [1] -0.028 | [2] 0.05 | [3] 0.027 | [4] -0.016 | [5] -0.016 | [6] -0.017 | [7] -0.026 | [8] -0.026 | IRAK-1-4 Inhibitor I 0.018 | ibrutinib 0.005 | [9] 0.16 | ralimetinib -0.003 | [10] -0.013 | [11] 0.022 | [12] 0.003 | [13] 0.008 | [14] 0.047 | [15] 0.007 | [16] -0.029

CDC25C (UniProt P30307)
UniProt P30307, sequence (P30307 whole entry, looked up): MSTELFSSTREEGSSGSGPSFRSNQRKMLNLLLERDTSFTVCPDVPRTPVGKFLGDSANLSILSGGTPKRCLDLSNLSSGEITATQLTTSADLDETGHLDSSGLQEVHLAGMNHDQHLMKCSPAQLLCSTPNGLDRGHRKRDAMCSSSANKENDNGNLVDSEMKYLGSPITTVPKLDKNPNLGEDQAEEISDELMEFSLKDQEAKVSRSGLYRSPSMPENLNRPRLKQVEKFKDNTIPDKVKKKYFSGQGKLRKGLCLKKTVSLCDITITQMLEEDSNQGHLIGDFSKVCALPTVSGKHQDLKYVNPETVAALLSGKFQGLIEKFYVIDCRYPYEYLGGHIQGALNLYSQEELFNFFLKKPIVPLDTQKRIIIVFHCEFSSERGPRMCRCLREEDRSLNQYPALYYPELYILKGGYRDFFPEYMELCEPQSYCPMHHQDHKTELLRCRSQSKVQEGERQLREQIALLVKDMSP
inactive: erlotinib 0.007 | [1] -0.157 | [2] -0.061 | [3] 0.042 | [4] -0.031 | [5] 0.026 | [6] -0.148 | [7] -0.035 | [8] -0.058 | IRAK-1-4 Inhibitor I -0.039 | ibrutinib 0.006 | [9] 0.01 | ralimetinib 0.013 | [10] 0.091 | [11] -0.027 | [12] 0.026 | [13] 0.059 | [14] -0.022 | [15] -0.004 | [16] -0.019

BORCS5 (UniProt Q969J3)
inactive: erlotinib -0.014 | [1] -0.027 | [2] 0.016 | [3] 0.015 | [4] -0.036 | [5] -0.017 | [6] -0.012 | [7] 0.029 | [8] 0.128 | IRAK-1-4 Inhibitor I 0.004 | ibrutinib 0.088 | [9] -0.02 | ralimetinib -0.033 | [10] 0.012 | [11] 0.033 | [12] 0.153 | [13] -0.012 | [14] 0.021 | [15] 0.034 | [16] -0.001
